Assay results from the supplement of paper PMC10849652.
About 7,900 targets were measured; listed, in parts, are those with a hit and a random draw of the rest. About 0.6% of all pairs of compound and target were hits.

How the values were obtained:
Assay in all cases: log2 fold change, soluble protein after heating vs DMSO (PISA); higher = thermal stabilisation; K562 cells, 10 uM, 30 min; active = over 0.2 and 3.5 SD of the protein, either way, in both replicates (recomputed)
erlotinib = compound: C#Cc1cccc(Nc2ncnc3cc(OCCOC)c(OCCOC)cc23)c1 [erlotinib]
How it was run: (§1)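 K562 cells (2×10^6 cells/mL) were treated with 10 μM compound for 30 min, and aliquots were heated for 3 min over 48°C-58°C. Pooled aliquots were extracted in PBS with 0.5% NP-40 at 4°C, and the supernatant after 21,000xg for 90 min was measured by TMTpro 16plex LC-MS/MS with channel sums equalised. Reported thermal stability, relative to control samples and from duplicates, is a log2 fold change.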

[1] = compound: C/C(=N\NC(=O)C1=CC(=CC=C1)S(=O)(=O)N2CCOCC2)/C3=C(C=CC(=C3)Cl)O
How it was run: as §1

[2] = compound: C1=CC(=C(C=C1Cl)C2=NC3=NC=CN=C3C(=N2)NC4=CC=NC=C4)F
How it was run: as §1

[3] = compound: C1=CC(=CC=C1C2=NC3=C(N2)C=C(C=C3)C(=O)N)OC4=CC=C(C=C4)Cl
How it was run: as §1

[4] = compound: C1=CC2=C(C=CC(=C2)/C=C\3/C(=O)NC(=NCC4=CC=CS4)S3)N=C1
How it was run: as §1

[5] = compound: C1=CC2=NC=CN=C2C=C1/C=C/3\C(=O)NC(=O)S3
How it was run: as §1

[6] = compound: C1=CC=C(C=C1)C2=NC(=C(N2)C3=CC=NC=C3)C4=CC(=C(C=C4)Cl)O
How it was run: as §1

[7] = compound: C1=CC=C2C(=C1)C3=NNC4=CC=CC(=C43)C2=O
How it was run: as §1

[8] = compound: C1CCN(C1)C(=O)NC2=CC=CC(=C2)NC3=NC=C(C(=N3)NCCC4=CN=CN4)Br
How it was run: as §1

[9] = compound: C1CN(CCC1(CC2=CC=C(C=C2)Cl)N)C3=NC=NC4=C3C=CN4
How it was run: as §1

IRAK-1-4 Inhibitor I = compound: C1COCCN1CCN2C3=CC=CC=C3N=C2NC(=O)C4=CC(=CC=C4)[N+](=O)[O-] [IRAK-1-4 Inhibitor I]
How it was run: as §1

ibrutinib = compound: C=CC(=O)N1CCC[C@@H](n2nc(-c3ccc(Oc4ccccc4)cc3)c3c(N)ncnc32)C1 [ibrutinib]
How it was run: as §1

[10] = compound: CC(=O)c1cnc2ccc(-c3cc(Cl)c(O)c(Cl)c3)nc2c1N[C@H]1CC[C@H](CN(C)C)CC1
How it was run: as §1

ralimetinib = compound: CC(C)(C)Cn1c(N)nc2ccc(-c3[nH]c(C(C)(C)C)nc3-c3ccc(F)cc3)nc21 [ralimetinib]
How it was run: as §1

[11] = compound: CC(C)(O)CC(=O)NCCn1ccc2ncnc(Nc3ccc(Oc4cccc(C(F)(F)F)c4)c(Cl)c3)c21
How it was run: as §1

[12] = compound: CC(C)C1=C2N=C(C=C(N2N=C1)NCC3=CC=CC=C3)NCCCCCCN
How it was run: as §1

[13] = compound: CC(C)C[C@@H](C=O)NC(=O)[C@H](CC(C)C)NC(=O)[C@H](CC(C)C)NC(=O)OCc1ccccc1
How it was run: as §1

pinometostat = compound: CC(C)N(C[C@H]1O[C@@H](n2cnc3c(N)ncnc32)[C@H](O)[C@@H]1O)[C@H]1C[C@@H](CCc2nc3cc(C(C)(C)C)ccc3[nH]2)C1 [pinometostat]
How it was run: as §1

[14] = compound: CC1=C(C(CC(=O)N1)C2=CC=C(C=C2)C(F)(F)F)C(=O)NC3=C(C=C4C(=C3)C=NN4)F
How it was run: as §1

[15] = compound: CC1=C(C2=C(C=C1)C(=O)C3=CC=CC=C3N2CCCN)C
How it was run: as §1

Measured: log2 fold change

PFAS (UniProt O15067)
inactive: erlotinib -0.011 | [1] 0.141 | [2] 0.066 | [3] 0.205 | [4] 0.034 | [5] -0.22 | [6] 0.087 | [7] 0.068 | [8] -0.01 | [9] -0.146 | IRAK-1-4 Inhibitor I -0.055 | ibrutinib 0.065 | [10] -0.217 | ralimetinib -0.003 | [11] 0.02 | [12] 0.131 | [13] -0.055 | pinometostat -0.02 | [14] 0.039 | [15] 0.17

PCBP2 isoform 3 (UniProt Q15366)
Chain of UniProt Q15366 (Q15366 whole entry, looked up): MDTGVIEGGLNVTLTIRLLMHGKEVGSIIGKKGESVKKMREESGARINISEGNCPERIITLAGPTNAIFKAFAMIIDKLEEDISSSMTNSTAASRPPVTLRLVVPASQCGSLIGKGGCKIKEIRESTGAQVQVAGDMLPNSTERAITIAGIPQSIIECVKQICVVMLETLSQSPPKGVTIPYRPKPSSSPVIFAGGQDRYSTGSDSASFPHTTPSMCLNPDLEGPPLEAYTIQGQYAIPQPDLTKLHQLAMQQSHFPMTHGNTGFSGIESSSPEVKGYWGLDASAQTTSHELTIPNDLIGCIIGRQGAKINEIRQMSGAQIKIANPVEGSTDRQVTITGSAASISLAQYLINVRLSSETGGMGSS
inactive: erlotinib -0.01 | [1] 0.087 | [2] 0.038 | [3] -0.039 | [4] 0.019 | [5] 0.025 | [6] 0.063 | [7] 0.017 | [8] -0.039 | [9] 0.01 | IRAK-1-4 Inhibitor I -0.065 | ibrutinib -0.048 | [10] -0.056 | ralimetinib 0.017 | [11] -0.067 | [12] -0.211 | [13] -0.029 | pinometostat -0.049 | [14] -0.013 | [15] 0.025

PPOX (UniProt P50336)
Chain of UniProt P50336 (P50336 whole entry, looked up): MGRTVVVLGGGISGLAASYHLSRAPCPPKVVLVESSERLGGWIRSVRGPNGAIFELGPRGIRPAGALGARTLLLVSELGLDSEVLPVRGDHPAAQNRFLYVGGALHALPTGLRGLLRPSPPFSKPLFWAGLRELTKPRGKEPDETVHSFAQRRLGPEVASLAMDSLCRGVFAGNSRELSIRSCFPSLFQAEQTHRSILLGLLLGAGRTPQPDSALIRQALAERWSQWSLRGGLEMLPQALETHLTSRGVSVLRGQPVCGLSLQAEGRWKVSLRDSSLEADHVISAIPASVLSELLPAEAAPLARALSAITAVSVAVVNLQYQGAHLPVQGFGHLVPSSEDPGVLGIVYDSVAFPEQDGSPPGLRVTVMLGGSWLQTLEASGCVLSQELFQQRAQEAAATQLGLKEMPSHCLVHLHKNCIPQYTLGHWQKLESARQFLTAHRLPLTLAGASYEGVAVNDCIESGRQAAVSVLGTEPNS
inactive: erlotinib 0.112 | [1] 0.415 | [2] 0.156 | [3] 0.416 | [4] 0.039 | [5] -0.004 | [6] 0.095 | [7] 0.013 | [8] 0.051 | [9] -0.011 | IRAK-1-4 Inhibitor I 0.095 | ibrutinib 0.136 | [10] -0.151 | ralimetinib 0.077 | [11] 0.187 | [12] -0.217 | [13] -0.008 | pinometostat -0.039 | [14] -0.095 | [15] -0.009

PLA2G15 (UniProt Q8NCC3)
Chain of UniProt Q8NCC3 (Q8NCC3 whole entry, looked up): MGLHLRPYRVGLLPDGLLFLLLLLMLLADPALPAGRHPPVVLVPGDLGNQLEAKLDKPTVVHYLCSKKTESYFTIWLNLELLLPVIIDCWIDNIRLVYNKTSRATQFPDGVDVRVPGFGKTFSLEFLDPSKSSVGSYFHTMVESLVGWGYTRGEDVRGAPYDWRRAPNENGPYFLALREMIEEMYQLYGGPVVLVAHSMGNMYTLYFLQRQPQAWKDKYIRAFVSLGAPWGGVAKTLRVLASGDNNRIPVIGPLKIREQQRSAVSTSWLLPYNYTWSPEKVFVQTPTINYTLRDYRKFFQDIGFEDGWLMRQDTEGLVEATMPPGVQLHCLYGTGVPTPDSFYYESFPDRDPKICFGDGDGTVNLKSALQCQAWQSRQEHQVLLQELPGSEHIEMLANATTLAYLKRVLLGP
inactive: erlotinib 0.064 | [1] 0.004 | [2] 0.038 | [3] -0.02 | [4] 0.026 | [5] 0.035 | [6] -0.007 | [7] 0.021 | [8] 0.01 | [9] 0.052 | IRAK-1-4 Inhibitor I 0.071 | ibrutinib -0.012 | [10] -0.018 | ralimetinib -0.057 | [11] -0.004 | [12] -0.024 | [13] 0.113 | pinometostat 0.006 | [14] -0.031 | [15] -0.141

PCBP1 (UniProt Q15365)
Chain of UniProt Q15365 (Q15365 whole entry, looked up): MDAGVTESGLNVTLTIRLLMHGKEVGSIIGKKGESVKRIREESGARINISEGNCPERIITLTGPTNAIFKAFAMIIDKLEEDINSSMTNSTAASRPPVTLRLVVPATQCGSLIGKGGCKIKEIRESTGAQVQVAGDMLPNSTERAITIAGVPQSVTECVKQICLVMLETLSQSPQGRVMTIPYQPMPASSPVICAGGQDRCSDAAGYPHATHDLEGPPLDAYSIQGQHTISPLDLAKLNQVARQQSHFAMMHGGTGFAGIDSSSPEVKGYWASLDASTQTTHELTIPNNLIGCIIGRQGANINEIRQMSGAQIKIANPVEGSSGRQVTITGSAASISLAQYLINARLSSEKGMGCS
inactive: erlotinib -0.009 | [1] 0.092 | [2] 0.062 | [3] -0.031 | [4] 0.011 | [5] -0.002 | [6] 0.057 | [7] 0.031 | [8] -0.034 | [9] 0.002 | IRAK-1-4 Inhibitor I 0 | ibrutinib -0.017 | [10] -0.005 | ralimetinib 0.058 | [11] -0.058 | [12] -0.118 | [13] -0.006 | pinometostat -0.003 | [14] 0.023 | [15] 0.039

PRKCG (UniProt P05129)
inactive: erlotinib -0.04 | [1] 0.058 | [2] 0.052 | [3] 0.04 | [4] 0.144 | [5] -0.033 | [6] 0.074 | [7] 0.023 | [8] -0.052 | [9] -0.138 | IRAK-1-4 Inhibitor I 0.025 | ibrutinib -0.024 | [10] -0.351 | ralimetinib 0.049 | [11] -0.099 | [12] -0.097 | [13] 0.055 | pinometostat 0.054 | [14] 0.037 | [15] 0.028

PIKFYVE (UniProt Q9Y2I7)
Chain of UniProt Q9Y2I7 (Q9Y2I7 whole entry, looked up): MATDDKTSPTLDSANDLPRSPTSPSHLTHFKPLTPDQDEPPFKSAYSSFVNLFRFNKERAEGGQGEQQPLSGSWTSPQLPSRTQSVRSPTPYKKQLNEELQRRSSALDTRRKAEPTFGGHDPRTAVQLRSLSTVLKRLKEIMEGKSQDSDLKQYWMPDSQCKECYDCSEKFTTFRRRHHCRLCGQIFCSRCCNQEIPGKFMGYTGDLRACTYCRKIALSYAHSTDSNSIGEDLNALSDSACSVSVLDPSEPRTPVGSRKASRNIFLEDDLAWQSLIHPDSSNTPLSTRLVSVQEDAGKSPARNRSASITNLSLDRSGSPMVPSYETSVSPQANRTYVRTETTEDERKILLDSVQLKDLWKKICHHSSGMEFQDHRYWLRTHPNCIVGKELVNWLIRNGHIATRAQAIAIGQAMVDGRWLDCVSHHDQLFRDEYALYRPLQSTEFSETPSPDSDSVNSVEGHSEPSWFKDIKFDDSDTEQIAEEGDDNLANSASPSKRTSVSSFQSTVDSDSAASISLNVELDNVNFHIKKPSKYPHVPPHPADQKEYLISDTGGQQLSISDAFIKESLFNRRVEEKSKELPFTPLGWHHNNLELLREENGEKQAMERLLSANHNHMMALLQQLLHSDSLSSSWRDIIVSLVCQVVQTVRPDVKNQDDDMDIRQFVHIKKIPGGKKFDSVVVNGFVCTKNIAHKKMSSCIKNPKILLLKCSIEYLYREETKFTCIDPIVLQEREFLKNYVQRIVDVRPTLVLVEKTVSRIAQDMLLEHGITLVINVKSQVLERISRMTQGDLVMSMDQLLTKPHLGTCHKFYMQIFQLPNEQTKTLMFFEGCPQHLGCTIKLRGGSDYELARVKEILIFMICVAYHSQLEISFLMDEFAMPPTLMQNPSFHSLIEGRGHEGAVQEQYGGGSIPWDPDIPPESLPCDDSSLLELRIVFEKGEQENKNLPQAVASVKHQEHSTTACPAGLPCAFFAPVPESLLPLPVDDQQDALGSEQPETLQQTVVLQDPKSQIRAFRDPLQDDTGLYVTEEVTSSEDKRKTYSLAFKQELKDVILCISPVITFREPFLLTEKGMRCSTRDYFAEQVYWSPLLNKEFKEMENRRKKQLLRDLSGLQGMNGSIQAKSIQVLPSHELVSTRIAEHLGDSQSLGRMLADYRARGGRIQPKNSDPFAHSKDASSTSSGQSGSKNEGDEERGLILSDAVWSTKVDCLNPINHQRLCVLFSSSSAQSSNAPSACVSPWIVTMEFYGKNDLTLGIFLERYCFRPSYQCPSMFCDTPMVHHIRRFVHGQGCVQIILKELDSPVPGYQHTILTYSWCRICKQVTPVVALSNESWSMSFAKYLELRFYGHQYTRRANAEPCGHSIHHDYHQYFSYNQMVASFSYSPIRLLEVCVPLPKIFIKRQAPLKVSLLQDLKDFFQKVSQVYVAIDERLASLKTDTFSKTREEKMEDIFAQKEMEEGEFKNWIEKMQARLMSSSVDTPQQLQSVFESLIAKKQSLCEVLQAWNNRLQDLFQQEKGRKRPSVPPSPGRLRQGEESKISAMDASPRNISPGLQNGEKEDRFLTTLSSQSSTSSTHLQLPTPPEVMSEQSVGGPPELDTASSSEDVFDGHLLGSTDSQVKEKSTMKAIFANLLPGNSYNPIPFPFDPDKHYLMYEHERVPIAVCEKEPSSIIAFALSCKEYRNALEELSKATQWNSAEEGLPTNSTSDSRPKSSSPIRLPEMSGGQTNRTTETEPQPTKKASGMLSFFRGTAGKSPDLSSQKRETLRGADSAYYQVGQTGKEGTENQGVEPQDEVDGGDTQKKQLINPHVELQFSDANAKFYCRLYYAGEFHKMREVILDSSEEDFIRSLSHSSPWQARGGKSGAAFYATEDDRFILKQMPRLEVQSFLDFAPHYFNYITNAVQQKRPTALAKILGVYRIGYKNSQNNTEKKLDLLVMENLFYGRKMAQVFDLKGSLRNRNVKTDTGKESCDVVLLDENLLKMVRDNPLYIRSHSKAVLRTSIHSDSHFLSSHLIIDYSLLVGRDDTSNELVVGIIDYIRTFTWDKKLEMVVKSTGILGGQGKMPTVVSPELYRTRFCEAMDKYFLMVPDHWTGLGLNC
inactive: erlotinib -0.174 | [1] 0.111 | [2] 0.082 | [3] 0.082 | [4] -0.007 | [5] 0.075 | [6] 0.04 | [7] -0.014 | [8] 0.037 | [9] -0.108 | IRAK-1-4 Inhibitor I -0.032 | ibrutinib -0.097 | [10] -0.07 | ralimetinib -0.002 | [11] -0.145 | [12] -0.256 | [13] 0.063 | pinometostat 0.006 | [14] 0.034 | [15] 0.012
